# In PubChem BioAssay:
# “And” between values parts separate entries of the source, which are not always exact repeats. Equal values may be shown once. The source made the active and inactive calls. Unless noted, no stated cut-off is given here; in the data, active means inhibition above about 80%; inactive means the rest.
# What was measured:
# [1] = sensitizers of A549 cells to miR-34 induction, primary screen, imaging, A549 dox-inducible miR-34, nuclei and caspase counts (AID 1347080;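 active means compounds whose cell count with miR-34 switched on is under 0.7 times the count with it off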); conditions: A549 miR-34 inducible, Hoechst nuclei count, 48 h
# [2] = survival rescue of mitochondrial mutant cells in low glucose, primary screen, MELAS cybrids, Rieske KO mouse fibroblasts, CellTiter-Glo (AID 1508586;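 active means mean z-score across replicates of 1.96 or higher in either the MELAS or the Rieske mutant cell line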;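 further: z relative to plate mean and SD of compound and empty wells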)
# [3] = LFS_MB_P medulloblastoma growth inhibition, cell-based, chromothripsis tumors, cisplatin or BGB combos (AID 1671449); conditions: LFS_MB_P medulloblastoma cells;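 further: cells exposed for 96 hours; 0% = vehicle DMSO and 100% = killing by high DMSO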
# [4] = HDN33 neuroblastoma growth inhibition, cell-based, chromothripsis tumors, cisplatin or BGB combos (AID 1671450); conditions: HDN33 neuroblastoma cells, stronger effect = higher value;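 further: cells exposed to compound for four days; 0% = vehicle DMSO and 100% = cell killing by high DMSO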
# [5] = ICB984 medulloblastoma cell growth inhibition, synergistic combos for chromothripsis tumors, cisplatin or BGB combos (AID 1671451; call rule not given here;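 further: cells exposed for 96 hours before readout; 0% = vehicle DMSO and 100% = killing by high DMSO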); conditions: ICB984 medulloblastoma cells, drug combinations, stronger effect = higher value
# [6] = LFS_MB_1R medulloblastoma cell growth inhibition, synergistic combos for chromothripsis tumors, cisplatin or BGB combos (AID 1671452); conditions: LFS_MB_1R medulloblastoma cells, stronger effect = higher value;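 further: cells exposed for 96 hours before readout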
# [7] = HTB85 osteosarcoma cell growth inhibition, synergistic combos for chromothripsis tumors, BGB or cisplatin IC20 combos (AID 1671453); conditions: HTB85 osteosarcoma cells, drug combinations, stronger effect = higher value;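 further: cells exposed for 96 hours before readout; 0% = vehicle DMSO and 100% = high DMSO killing control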
# [8] = CRL2098 osteosarcoma cell growth inhibition, synergistic combos for chromothripsis tumors, BGB or cisplatin IC20 combos (AID 1671454); conditions: CRL2098 osteosarcoma cells, drug combinations, stronger effect = higher value;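 further: cells exposed for 96 h before readout; 0% = vehicle DMSO and 100% = killing by high DMSO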
# [9] = HD-MB03 medulloblastoma cell growth inhibition, synergistic combos for chromothripsis tumors, BGB or cisplatin IC20 combos (AID 1671455; in the data active means inhibition above about 83%;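 further: 0% = vehicle DMSO and 100% = high DMSO as cytotoxic control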); conditions: HD-MB03 medulloblastoma cells, stronger effect = higher value
# [10] = UWB1.289 ovarian carcinoma cell growth inhibition, synergistic combos for chromothripsis tumors, BGB or cisplatin combos (AID 1671456); conditions: UWB1.289 ovarian carcinoma cells, stronger effect = higher value;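 further: cells exposed to compound for four days; 0% = vehicle DMSO and 100% = killing by high DMSO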
# [11] = LFS_MB_2R medulloblastoma cell growth inhibition, synergistic combos for chromothripsis tumors, cisplatin combos (AID 1671457); conditions: LFS_MB_2R medulloblastoma cells, stronger effect = higher value;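 further: cells exposed to compound for four days before readout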
# [12] = MDA-MB-436 breast carcinoma cell growth inhibition, synergistic combos for chromothripsis tumors, BGB or cisplatin combos (AID 1671458; call rule not given here;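 further: cells exposed for 96 hours; 0% = vehicle DMSO and 100% = killing by high DMSO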); conditions: MDA-MB-436 breast carcinoma growth inhibition, drug combinations, stronger effect = higher value
# [13] = UWB1.289_BRCA1 ovarian cancer growth, cell-based, BGB or cisplatin combinations (AID 1671459); conditions: UWB1.289 BRCA1 ovarian carcinoma, drug combinations, stronger effect = higher value
# [14] = human astrocyte viability loss, single and combined drugs, cytotoxicity control for chromothriptic childhood tumor combination screen, cell-based, BGB or cisplatin IC20 combos (AID 1671460); conditions: Human astrocytes, drug combinations, stronger effect = higher value;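 further: cells exposed to compounds for 96 hours before viability readout; 0% = vehicle and 100% = killing control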
# [15] = growth inhibition of BT084 medulloblastoma cells, cell-based, ICGC_MB145, cisplatin and BGB IC40 combos (AID 1671461); conditions: drug combinations, stronger effect = higher value;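 further: cells exposed to drugs for 96 hours; 0% = vehicle DMSO and 100% = high DMSO full killing control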
# [16] = growth inhibition of RCMB18 medulloblastoma cells, cell-based, cisplatin and BGB IC40 combos (AID 1671462); conditions: stronger effect = higher value;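 further: cells exposed to compound for four days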
# [17] = growth inhibition of CRL1545 osteosarcoma cells, cell-based, cisplatin and BGB IC20 combos (AID 1671464); conditions: stronger effect = higher value;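 further: cells exposed to compound for 96 hours before readout; 0% = vehicle DMSO and 100% = high DMSO killing control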
# [18] = hESC survival regulators, cell-based (AID 493140; call rule not given here;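 further: cells exposed to compounds for four days before counting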); conditions: human embryonic stem cell survival screen; stronger effect = higher value
# [19] = liver-stage malaria parasite growth inhibition, primary screen, cell-based, HepG2, luciferase luminescence, HepG2 viability (AID 624349; in the data active means parasite load remaining mostly below about 12%, no sharp cut-off; inactive means mostly above about 10%;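 further: 100% = mean of DMSO negative control wells on the same plate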); conditions: P. berghei liver stage in HepG2, luciferase luminescence, concentration not given here; parasite load remaining: stronger effect = lower value; viability: measured here: HepG2 viability without parasites
# [20] = stronger effect = lower value, cell number ratio, induced over uninduced
# [21] = measured here: relative caspase fold change +Dox/-Dox
# [22] = measured here: total cells with miR-34 induction, stronger effect = lower value
# [23] = measured here: total cells without miR-34 induction
# [24] = MELAS cybrid survival, CellTiter-Glo 48 h, stronger effect = higher value
# [25] = Rieske KO mouse fibroblast survival, CellTiter-Glo 72 h
# [26] = at 0.5 µM, stronger effect = higher value
# [27] = measured here: combination with BGB IC20, at 0.005 µM
# [28] = measured here: combination with BGB IC40, at 0.005 µM
# [29] = measured here: combination with BGB IC40, at 0.05 µM
# [30] = measured here: combination with cisplatin, at 0.5 µM, stronger effect = higher value
# [31] = measured here: combination with cisplatin, at 5 µM, stronger effect = higher value
# [32] = measured here: with BGB IC20 combination, at 0.5 µM
# [33] = measured here: with cisplatin IC20 combination, at 0.5 µM
# [34] = measured here: 5 uM single agent, at 5 µM
# [35] = measured here: combination with cisplatin, at 0.5 µM
# [36] = measured here: combination with cisplatin, at 5 µM
structure (smiles),measurement,setting,value
CC1OC(n2cc(F)c(=O)[nH]c2=O)C(O)C1O (stereo not given),fold change,[1]; [20],0.451 (active)
same,fold change,[1]; [21],2.09
same,cell count,[1]; [22],2920
same,cell count,[1]; [23],6480
same,z-score,[2]; [24],-0.306 (inactive)
same,z-score,[2]; [25],0.652
same,inhibition,[3]; [26],-9.42% (inactive)
same,inhibition,[3]; [27],-7.8%
same,inhibition,[3]; [28],-40.7%
same,inhibition,[3]; [29],-29.6%
same,inhibition,[3]; [30],-29.8%
same,inhibition,[3]; [31],-27.3%
same,inhibition,"[4]; BGB combo, at 5 µM",-8.24%
same,inhibition,[4]; at 0.5 µM,-30.6% (inactive)
same,inhibition,"[4]; cisplatin combo, at 5 µM",-12.9%
same,inhibition,[4]; [32],-22.1%
same,inhibition,[4]; [33],-19.8%
same,inhibition,"[4]; single agent, at 5 µM",-20.3%
same,inhibition,"[5]; BGB IC20 combo, at 0.005 µM",-5.88%
same,inhibition,"[5]; BGB IC40 combo, at 0.005 µM",-26.6%
same,inhibition,"[5]; BGB IC40 combo, at 0.05 µM",-7.54%
same,inhibition,[5]; at 0.5 µM,-15.5% (inactive)
same,inhibition,"[5]; cisplatin combo, at 0.05 µM",-10.5%
same,inhibition,"[5]; cisplatin combo, at 0.5 µM",-3.76%
same,inhibition,"[5]; cisplatin combo, at 5 µM",-40.8%
same,inhibition,[5]; [34],-21.2%
same,inhibition,[6]; at 0.5 µM,-23.1% (inactive)
same,inhibition,[6]; [29],-35.1%
same,inhibition,[6]; [35],-21.6%
same,inhibition,[6]; [36],-58.4%
same,inhibition,[7]; at 0.5 µM,-23.8% (inactive)
same,inhibition,"[7]; measured here: with BGB IC20, at 0.5 µM",-38.6%
same,inhibition,"[7]; measured here: with BGB IC20, at 5 µM",-31%
same,inhibition,"[7]; measured here: with cisplatin IC20, at 0.5 µM",-26.6%
same,inhibition,"[7]; measured here: with cisplatin IC20, at 5 µM",-40.3%
same,inhibition,"[7]; single agent, at 5 µM",-22%
same,inhibition,[8]; at 0.5 µM,-5.43% (inactive)
same,inhibition,"[8]; measured here: combination with BGB at IC20, at 0.5 µM",-21.1%
same,inhibition,"[8]; measured here: combination with cisplatin at IC20, at 0.5 µM",-73.9%
same,inhibition,[9]; at 0.5 µM,-15.3% (inactive)
same,inhibition,"[9]; measured here: combo with BGB at IC20, at 0.5 µM",-17.8%
same,inhibition,"[9]; measured here: combo with cisplatin at IC20, at 0.5 µM",-10.3%
same,inhibition,[10]; at 0.5 µM,-6.51% (inactive)
same,inhibition,"[10]; measured here: inhibition with BGB combination, at 0.05 µM",-35.5%
same,inhibition,"[10]; measured here: inhibition with cisplatin combination, at 0.05 µM",-17.5%
same,inhibition,[11]; at 0.5 µM,-17.7% (inactive)
same,inhibition,[11]; [35],-12.9%
same,inhibition,[11]; [36],-95.4%
same,inhibition,[12]; at 0.5 µM,-32.6% (inactive)
same,inhibition,"[12]; measured here: BGB combination, at 0.5 µM",-38.6%
same,inhibition,"[12]; measured here: BGB combination, at 5 µM",-19.2%
same,inhibition,"[12]; measured here: cisplatin combination, at 0.5 µM",-54.4%
same,inhibition,"[12]; measured here: cisplatin combination, at 5 µM",12%
same,inhibition,"[13]; BGB combination, concentration series, at 5 µM",-3.82%
same,inhibition,[13]; at 0.5 µM,-19.6% (inactive)
same,inhibition,"[13]; cisplatin combination, concentration series, at 5 µM",4%
same,inhibition,[14]; at 0.5 µM,-18.2% (inactive)
same,inhibition,"[14]; measured here: combo with BGB IC20, at 0.5 µM",-17.6%
same,inhibition,"[14]; measured here: combo with cisplatin IC20, at 0.5 µM",-13.1%
same,inhibition,[15]; at 0.5 µM,-33.9% (inactive)
same,inhibition,"[15]; cisplatin combination, at 0.5 µM",-18.2%
same,inhibition,"[15]; cisplatin combination, at 5 µM",3.57%
same,inhibition,"[15]; measured here: BGB IC40 combination 0.05 uM, at 0.05 µM",-9.17%
same,inhibition,"[15]; single agent, at 5 µM",-31.7%
same,inhibition,[16]; at 0.5 µM,-20.6% (inactive)
same,inhibition,"[16]; cisplatin combo, at 5 µM",-44.8%
same,inhibition,"[16]; measured here: BGB IC40 combination, at 0.05 µM",-8.2%
same,inhibition,[16]; [35],-22.5%
same,inhibition,"[16]; single agent, at 5 µM",-11.4%
same,inhibition,[17]; at 0.5 µM,-45.1% (inactive)
same,inhibition,[17]; [32],-21.9%
same,inhibition,[17]; [33],-60.2%
same,inhibition,"[17]; single agent, at 0.05 µM",-41.1%
same,inhibition,"[17]; single agent, at 5 µM",-1.1%
CC(=O)O[C@]1(C(C)=O)CC[C@H]2[C@@H]3C=C(Cl)C4=CC(=O)C5CC5[C@]4(C)[C@H]3CC[C@@]21C (stereo not given in full),survival,[18],12.6 (inactive)
same,parasite load remaining,[19],65.7% (inactive)
same,viability,[19],68.5%
same,fold change,[1]; [20],0.93 (inactive)
same,fold change,[1]; [21],0.98
same,cell count,[1]; [22],8920
same,cell count,[1]; [23],9590
same,z-score,[2]; [24],-0.145 (inactive)
same,z-score,[2]; [25],0.56
O=C1OC(CN2CCOCC2)CN1N=Cc1ccc([N+](=O)[O-])o1 (stereo not given),survival,[18],5.92 (inactive)
same,fold change,[1]; [20],0.85 (inactive)
same,fold change,[1]; [21],1.96
same,cell count,[1]; [22],8420
same,cell count,[1]; [23],9900
same,z-score,[2]; [24],-0.512 (inactive)
same,z-score,[2]; [25],-0.452
O=c1ccn(C2OC(CO)C(O)C2O)c(=O)[nH]1 (stereo not given),fold change,[1]; [20],0.86 (inactive)
same,fold change,[1]; [21],0.784
same,cell count,[1]; [22],8240
same,cell count,[1]; [23],9580
same,z-score,[2]; [24],-0.15 (inactive)
same,z-score,[2]; [25],0.496
same,inhibition,[3]; [26],-8.26% (inactive) and 22% (inactive)
same,inhibition,[3]; [27],10.5% and -21.6%
same,inhibition,[3]; [28],8.95% and -30.9%
same,inhibition,[3]; [29],17.3% and -34.8%
same,inhibition,[3]; [30],37.5% and 6.75%
same,inhibition,[3]; [31],-10.3% and -15.6%
same,inhibition,"[4]; BGB combo, at 5 µM",17.7% and -13.8%
same,inhibition,[4]; at 0.5 µM,23.7% (inactive) and 2.11% (inactive)
same,inhibition,"[4]; cisplatin combo, at 5 µM",22% and -0.337%
same,inhibition,[4]; [32],17.2% and -17.5%
same,inhibition,[4]; [33],35.5% and -0.199%
same,inhibition,"[4]; single agent, at 5 µM",18.6% and -37.8%
same,inhibition,"[5]; BGB IC20 combo, at 0.005 µM",12.4% and 14.9%
same,inhibition,"[5]; BGB IC40 combo, at 0.005 µM",6.25% and -39.4%
same,inhibition,"[5]; BGB IC40 combo, at 0.05 µM",-7.22% and -39.4%
same,inhibition,[5]; at 0.5 µM,-8.08% (inactive) and -24.1% (inactive)
same,inhibition,"[5]; cisplatin combo, at 0.05 µM",-11.1% and -43.3%
same,inhibition,"[5]; cisplatin combo, at 0.5 µM",4.25% and -24.8%
same,inhibition,"[5]; cisplatin combo, at 5 µM",-7.38% and -52.9%
same,inhibition,[5]; [34],7.59% and -39.4%
same,inhibition,[6]; at 0.5 µM,-5.2% (inactive) and -14.4% (inactive)
same,inhibition,[6]; [29],-12.7% and -13.9%
same,inhibition,[6]; [35],-10% and 2.17%
same,inhibition,[6]; [36],-46% and -44.9%
